Compound activity: PubChem, University of Kansas High Throughput Screening Laboratory
Pf apPOL block: Pf-apPOL DNA polymerase inhibition. inhibition, % at 10 µM. Recombinant Pf-apPOL, molecular beacon fluorescence, 1.5 h. actives 0.25% (n = 210,000). AID 1794808
mHTT CaM bind: inhibitors of human mutant huntingtin-calmodulin interaction; P42858; AlphaScreen His-mHTT/GST-CaM binding, luminescence; inhibition, % at 15 µM; actives 3.6% (n = 190,000); AID 1671202;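 further: 0% = both proteins with DMSO and 100% = one protein alone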
The depositor's hits bear a star; i = inactive; / = no result given; + = active, no number. Only some compounds are listed: those with a hit (about 3.5% of all), similar ones and a draw of the others. No stated cut-off is given here; in the data, active means inhibition above about 50%; inactive means the rest.

SMILES | Pf apPOL block | mHTT CaM bind
CN(C)c1ccc(/C=C/C=N/NC2=NS(=O)(=O)c3ccccc32)cc1 | / | +
Cc1cccc(S(=O)(=O)NCCC2CCN(C(=O)c3ccccc3)CC2)c1 | -1 | 34
COc1ccc(C(=O)CC2(O)C(=O)N(CCc3ccccc3)c3ccccc32)cc1[N+](=O)[O-] (stereo unspecified) | 15 | 71*
CC(C)NC(=O)CSc1nccnc1N1CCN(c2ccccc2)CC1 | -4 | 5
COC(=O)c1sccc1Oc1ccc(C(F)(F)F)cc1NC(=O)NS(=O)(=O)c1ccc(C)cc1 | 8 | /
COc1cccc(CC(=O)N2CCC3(CC2)NC(=O)N(Cc2ccc(C)cc2)C3=O)c1 | -2 | 14
COc1ccc2cc(C(=O)NC(C)=O)c(=Nc3ccc(F)cc3)oc2c1 | 2 | 4
CCN1c2cc(C)ccc2-n2cccc2C12CCN(C(=O)NCc1cccc(OC)c1)CC2 | 2 | 34
Cc1c(C)c2cc3c4c(oc3cc2oc1=O)CCCC4 | 25 | -5
CCCC(C(=O)O)N1C(=O)C(=Cc2cccc(OC)c2OC)SC1=S (stereo unspecified) | -28 | 22
O=C(NCc1ccc(Cl)cc1)c1nc(-c2ccncc2)cs1 | -2 | 66*
CC1=C(C(=O)Nc2cccc(C(F)(F)F)c2)C(c2ccccn2)C2=C(CC(C)(C)CC2=O)N1 (stereo unspecified) | -9 | -2
COc1ccc(NC(=O)N2CCN(C(C)c3ccccc3)CC2)c(C)c1 (stereo unspecified) | -4 | 1
O=C(c1cccs1)N1CCC(CCOc2ccccc2)CC1 | -1 | -20
OCCNc1nc(NCCc2cccs2)nc2c1cnn2-c1ccc(F)cc1 | -5 | 56*
CSc1nnc2c(n1)OC(/C=C/c1ccco1)Nc1ccccc1-2 (stereo unspecified) | 0 | 46
CCCNc1cc(N2CCC(CCC(=O)NCc3ccccc3Cl)CC2)ncn1 | -8 | 6
COc1ccc(CC(=O)N2CCCC(C)(C(=O)NCc3ccc(F)cc3)C2)cc1 (stereo unspecified) | 1 | -1
Oc1ccc(Br)c(C(Nc2ccccn2)c2ccc3cccnc3c2O)c1 (stereo unspecified) | -4 | 100*
O=C(Nc1ccc(F)cc1)C1CC(=O)N(c2ccc(F)cc2)C1 (stereo unspecified) | 6 | -9
O=C(O)c1ccc(NC(CS(=O)(=O)Cc2c(F)cccc2Cl)C(=O)O)c([N+](=O)[O-])c1 (stereo unspecified) | -2 | -4
COc1cccc(CC(=O)N2CCC3(CC2)Nc2cc(OC)ccc2-n2cccc23)c1 | -6 | 92*
O=C(NCCN1CCCCC1)C1Cc2cc(C(F)(F)F)ccc2N2CCOCC12 (stereo unspecified) | -4 | 31
CCN1CCN(C(=O)c2sc3ncn(Cc4ccccc4F)c(=O)c3c2C)CC1 | -9 | 2
O=C(Cc1cccc(F)c1)Nc1nnc(C2CC(=O)N(c3ccc(Cl)cc3)C2)o1 (stereo unspecified) | -2 | 6
SMILES | Pf apPOL block | mHTT CaM bind
COC(=O)c1ccc(OCC2c3cc(OC)c(OC)cc3CCN2C(=O)C2CC2)cc1 (stereo unspecified) | -7 | 30
Cc1ccccc1-c1nc(C2CCN(C(=O)c3ccc(F)c(Cl)c3)CC2)no1 | 2 | 94*
O=C(c1cc([N+](=O)[O-])ccc1N1CCCC1)N1CCOCC1 | -4 | -2
CCCCN(CCCC)S(=O)(=O)c1ccc(C(=O)Nc2nc(-c3ccccn3)cs2)cc1 | -5 | 41
Cc1oc(C(=O)N2CCCC2)cc1S(=O)(=O)NC1CC1 | -2 | -10
COc1cc(C)nc(NS(=O)(=O)c2ccccc2Cl)n1 | 3 | 3
Cc1[nH]c2ccccc2c1C(c1ccco1)c1c(C)[nH]c2ccccc12 | -4 | 55*
CC(C)CNC(=O)C1CCCN(c2ncnc3c2oc2ccccc23)C1 (stereo unspecified) | 2 | 30
O=C(Cn1ccc2c(=O)[nH]ccc21)Nc1ccccc1Cl | 82* | 17
Cc1ccc(N2C(=O)CC(N3CCc4ccccc4C3)C2=O)cc1C (stereo unspecified) | -9 | 0
CSc1ccccc1C(=O)N1CC2CC1C(=O)O2 (stereo unspecified) | -2 | -18
CCN(CC)CCC(c1ccc(OC)cc1)c1c(OC)cc(OC)c2c(C)cc(=O)oc12 (stereo unspecified) | -7 | 14
Nc1ccc(Cc2ccc(N)c(O)c2)cc1O | 60* | 87*
CCC(C)NC(=O)c1cnn2c(C)c(Cc3cccc(Br)c3)c(C)nc12 (stereo unspecified) | -4 | 74*
COc1ccc(Cl)cc1/C=C/c1ccc2cccc(O)c2n1 | -7 | 52*
COc1cc(OC)c(C2C(C#N)=C(N)OC3=C2C(=O)CC(C)C3)cc1Br (stereo unspecified) | -5 | 16
